Results reported in PubChem BioAssay (NCI).
About 83,000 compounds went through this panel and 20% of them were active in at least one assay; those are over-represented in the sample as a whole.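 Each cell line was grown in a 96-well plate and treated with one concentration of compound for 48 hours. Values below 10 were considered active.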 Values without a mark were called inactive. Active and inactive are the calls of the source.

Columns and labels:
Assay in all cases: NCI-60 one-dose screen, 48 h (100 = growth as untreated, 0 = no growth, -100 = all killed)
Conditions in all cases: 10 µM unless noted
NCI-H23 lung = tested on: NCI-H23 lung
NCI-H226 lung = tested on: NCI-H226 lung
NCI-H322M lung = tested on: NCI-H322M lung
HOP-62 NSCLC = tested on: HOP-62 NSCLC
NCI-H460 lung = tested on: NCI-H460 lung
HOP-92 NSCLC = tested on: HOP-92 NSCLC
NCI-H522 lung = tested on: NCI-H522 lung
A549/ATCC NSCLC = tested on: A549/ATCC NSCLC
786-0 renal = tested on: 786-0 renal
COLO 205 colon = tested on: COLO 205 colon
DU-145 prostate = tested on: DU-145 prostate
K-562 leukemia = tested on: K-562 leukemia
MALME-3M melanoma = tested on: MALME-3M melanoma
MDA-MB-231 breast = tested on: MDA-MB-231 breast
RXF 393 renal = tested on: RXF 393 renal
SF-268 CNS = tested on: SF-268 CNS
SF-295 CNS = tested on: SF-295 CNS
SF-539 CNS = tested on: SF-539 CNS
UACC-257 melanoma = tested on: UACC-257 melanoma
M14 melanoma = tested on: M14 melanoma

SMILES | growth (NCI-H23 lung) | growth (NCI-H226 lung) | growth (NCI-H322M lung) | growth (HOP-62 NSCLC) | growth (NCI-H460 lung) | growth (HOP-92 NSCLC) | growth (NCI-H522 lung) | growth (A549/ATCC NSCLC) | growth (786-0 renal) | growth (COLO 205 colon) | growth (DU-145 prostate) | growth (K-562 leukemia) | growth (MALME-3M melanoma) | growth (MDA-MB-231 breast) | growth (RXF 393 renal) | growth (SF-268 CNS) | growth (SF-295 CNS) | growth (SF-539 CNS) | growth (UACC-257 melanoma) | growth (M14 melanoma)
CON1C(=O)CC[C@]2(C)[C@H]3CC[C@@H]4C([C@@]5(C)CCC(=O)O5)CC[C@@]4(C)[C@]3(C)CC[C@H]2C1(C)C (stereo not given in full) | 95.6% | 94.9% | 108% | 98.4% | 103% | 95.3% | 85.9% | 102% | 100% | 124% | 107% | 83% | 105% | 96.5% | 98% | 97.4% | 104% | 99.8% | 107% | 97%
CCCCn1c(-c2ccc(C(=O)O/N=C(\N)c3ccc4ccccc4c3)cc2)nc(-c2ccccc2)c1-c1ccccc1 | 65% | 61.7% | 80.8% | 91.5% | 26.3% | 77.6% | 71.7% | 42% | 77.8% | 90.8% | 65.3% | 11.9% | 93.4% | 70% | 58.2% | 48.9% | 81% | 81.3% | 98.3% | 82.6%
CCN=C1C=CC(=C(c2ccc(N)cc2)c2ccc(N(CC)CC)c(C)c2)C=C1 | -14.9% (active) | -30.9% (active) | 3.81% (active) | 9.19% (active) | -53.9% (active) | -40.5% (active) | -5.45% (active) | 10.3% | -47.2% (active) | -43.1% (active) | -20.6% (active) | 3.56% (active) | -31% (active) | -17.6% (active) | -16.7% (active) | 4.51% (active) | -19.1% (active) | -31.2% (active) | -0.947% (active) | -42.1% (active)
Cn1cc(-c2nonc2-c2c[nH]c3ccccc23)c2cccnc21 | 54.4% | 30.2% | 88.6% | 36.5% | 21.6% | 62.2% | 18.4% | 36.2% | 65.8% | 37.6% | 67.7% | 12.7% | 50.5% | 59.6% | 36.1% | 56.5% | 51.4% | 41.9% | 55% | 21.2%
Cc1nn(-c2cc(=O)[nH]c3ccccc23)c(N)c1C#N | 106% | 91.4% | 97% | 100% | 104% | 106% | 95.6% | 107% | 105% | 123% | 107% | 105% | 108% | 103% | 112% | 97.7% | 100% | 95% | 110% | 106%
COc1cc(C=Nc2oc(-c3ccccc3)c(-c3ccccc3)c2C#N)cc(CN2CCCCC2)c1O | 88.6% | 90.5% | 99.6% | 97.8% | 101% | 103% | 88% | 105% | 102% | 122% | 107% | 102% | 110% | 106% | 104% | 94.9% | 102% | 101% | 116% | 109%
C#Cc1cccc(NC(=O)c2ccccc2NC(=O)CCl)c1 | 64.4% [8.25 µM] | 50.1% [8.25 µM] | 99.3% [8.25 µM] | 75.8% [8.25 µM] | 98.3% [8.25 µM] | 77.4% [8.25 µM] | 10.6% [8.25 µM] | 92.7% [8.25 µM] | 87.5% [8.25 µM] | 114% [8.25 µM] | 96.2% [8.25 µM] | 68.2% [8.25 µM] | 105% [8.25 µM] | 111% [8.25 µM] | 96.7% [8.25 µM] | 68% [8.25 µM] | 103% [8.25 µM] | 93.4% [8.25 µM] | 98.4% [8.25 µM] | 83.3% [8.25 µM]
COc1ccc(S(=O)(=O)N2CCCCC2)cc1NC(=O)c1[nH]c(C)c2c1CCCCC2=O | 26% | 46.2% | 31.8% | 26% | 34.8% | 26.9% | 7.18% (active) | 28.2% | 32.3% | 22.9% | 61.5% | 22% | 45.2% | 29.1% | 3.54% (active) | 48.1% | 23.9% | 24.9% | 32% | 36%
